Data reported in PubChem BioAssay (NCATS).
Records with an inconclusive call do not appear. The source holds several records for some structures; these can differ, active in one and inactive in another. Active and inactive are the calls of the source. Calls come from the whole dose curve; as a rule, active = well fitted curve in the direction sought with a large enough effect; inconclusive = small, poorly fitted or top-dose-only effect, or another doubt; inactive = no such curve, though single readings can be large; an effect the other way counts as inactive or inconclusive.

Tests used:
[1] = qHTS for differential inhibitors of proliferation of Plasmodium falciparum line D10 (AID 1877);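 note: parasites grown with compound for 72 h before DNA staining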; note: potency is the fitted concentration of half-maximal effect
[2] = qHTS for differential inhibitors of proliferation of Plasmodium falciparum line HB3 (AID 1886); settings: Potency: Plasmodium falciparum HB3 proliferation inhibition;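 note: parasites grown with compound for 72 h before SYBR Green readout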; note: potency is the fitted concentration of half-maximal effect
[3] = Quantitative high throughput screen for delayed death inhibitors of the malarial parasite plastid, 96 hour incubation (AID 488745); note: % is set by controls: 0 for no effect and ±100 for the full control effect; nearly all actives have a fitted effect of over 70% in size
Outline: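 Decreased firefly luciferase luminescence indicates inhibited growth of reporter-integrated P. falciparum after two generations (96 h, 37 C, 5% CO2). Infected erythrocytes at 0.1% parasitemia, 2% hematocrit, in Albumax-supplemented RPMI 1640.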

[4] = qHTS assay for cell viability of HEK293 cells (AID 743288); settings: ATP luminescence (CellTiter-Glo), 18 h; max response: hits give low values; note: nearly all actives have a fitted effect of over 50% in size; note: potency is the fitted concentration of half-maximal effect; for max response: % is set by controls: 0 for no effect and ±100 for the full control effect
Outline: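 ATP luminescence (CellTiter-Glo) reports metabolically competent cell number after parental HEK293 cells, 2,000/well, were treated with DMSO-dissolved compounds for 18 h at 37 C; reagent incubation 30 min, room temperature.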

AS120 = assay: qHTS profiling for inhibitors of Plasmodium falciparum proliferation (AID 504749); note: nearly all actives have a fitted effect of over 60% in size; note: potency is the fitted concentration of half-maximal effect; settings: P. falciparum in erythrocytes, SYBR Green DNA, 72 h; series mostly up to 28.7 µM
Outline: (§1)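 Quantitative HTS: compounds pinned into medium, infected erythrocytes added (0.3% parasitemia, 2.5% hematocrit), 72 h culture at 37 C under 5% CO2. Saponin/Triton lysis with SYBR Green I, overnight RT, then fluorescence read.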

ATS189 = assay: as above; settings: P. falciparum in erythrocytes, SYBR Green DNA, 72 h; series mostly up to 28.7 µM
Outline: as §1

CP185 = assay: as above; settings: P. falciparum in erythrocytes, SYBR Green DNA, 72 h; series mostly up to 28.7 µM
Outline: as §1

CP191 = assay: as above; settings: P. falciparum in erythrocytes, SYBR Green DNA, 72 h; series mostly up to 28.7 µM
Outline: as §1

CP192 = assay: as above; settings: P. falciparum in erythrocytes, SYBR Green DNA, 72 h; series mostly up to 28.7 µM
Outline: as §1

CP201 = assay: as above; settings: P. falciparum in erythrocytes, SYBR Green DNA, 72 h; series mostly up to 28.7 µM
Outline: as §1

CP203 = assay: as above; settings: P. falciparum in erythrocytes, SYBR Green DNA, 72 h; series mostly up to 28.7 µM
Outline: as §1

CP247 = assay: as above; settings: P. falciparum in erythrocytes, SYBR Green DNA, 72 h; series mostly up to 28.7 µM
Outline: as §1

CP286 = assay: as above; settings: P. falciparum in erythrocytes, SYBR Green DNA, 72 h; series mostly up to 28.7 µM
Outline: as §1

CP291 = assay: as above; settings: P. falciparum in erythrocytes, SYBR Green DNA, 72 h; series mostly up to 28.7 µM
Outline: as §1

DFO2036 = assay: as above; settings: P. falciparum in erythrocytes, SYBR Green DNA, 72 h; series mostly up to 28.7 µM
Outline: as §1

DIV30 = assay: as above; settings: P. falciparum in erythrocytes, SYBR Green DNA, 72 h; series mostly up to 28.7 µM
Outline: as §1

HB3 = assay: as above; settings: P. falciparum in erythrocytes, SYBR Green DNA, 72 h; series mostly up to 28.7 µM
Outline: as §1

P94_40 = assay: as above; settings: P. falciparum in erythrocytes, SYBR Green DNA, 72 h; series mostly up to 28.7 µM
Outline: as §1

TAB109 = assay: as above; settings: P. falciparum in erythrocytes, SYBR Green DNA, 72 h; series mostly up to 28.7 µM
Outline: as §1

TAB113 = assay: as above; settings: P. falciparum in erythrocytes, SYBR Green DNA, 72 h; series mostly up to 28.7 µM
Outline: as §1

COc1ccc(-n2nc(C(F)(F)F)cc2-c2ccc(Cl)cc2)cc1
active: Potency [1] 12.6 µM | Potency [2] 12.6 µM
inactive: Potency [3]

Cc1ccc2cc3c(ccc4ccccc43)c3c2c1CC3
inactive: max response [4] -7.81%

CCN1C[C@]2(COC)[C@H](O)C[C@H](OC)[C@]34C1C([C@H](OC)[C@H]23)[C@]1(OC(C)=O)C2[C@@H](OC(=O)c3ccccc3)C(O)(C[C@H]24)[C@@H](OC)[C@@H]1O
inactive: Potency (AS120) | Potency (ATS189) | Potency (CP185) | Potency (CP191) | Potency (CP192) | Potency (CP201) | Potency (CP203) | Potency (CP247) | Potency (CP286) | Potency (CP291) | Potency (DFO2036) | Potency (DIV30) | Potency (HB3) | Potency (P94_40) | Potency (TAB109) | Potency (TAB113)

CC(C)(c1ccc(OCC2CO2)cc1)c1ccc(OCC2CO2)cc1 (stereo not given)
inactive: max response [4] -24%
active: Potency [4] 70.8 µM

O=C(O)c1ccccc1-c1c2cc(Br)c(=O)cc-2oc2[c]([Hg])c(O)c(Br)cc12
inactive: Potency (AS120) | Potency (ATS189) | Potency (CP185) | Potency (CP191) | Potency (CP192) | Potency (CP201) | Potency (CP203) | Potency (CP247) | Potency (CP286) | Potency (CP291) | Potency (DFO2036) | Potency (DIV30) | Potency (HB3) | Potency (P94_40) | Potency (TAB109) | Potency (TAB113)

CC(C)[C@@]1(NC(=O)[C@H]2CC3c4cccc5[nH]cc(c45)C[C@H]3N(C)C2)O[C@@]2(O)C3CCCN3C(=O)[C@@H](Cc3ccccc3)N2C1=O (stereo not given in full)
active: Potency (AS120) 891 nM | Potency (ATS189) 2.82 µM | Potency (CP185) 10 µM | Potency (CP191) 5.01 µM | Potency (CP192) 7.57 µM | Potency (CP201) 10.7 µM | Potency (CP203) 6.75 µM | Potency (CP247) 8.91 µM | Potency (CP286) 3.98 µM | Potency (CP291) 10.7 µM | Potency (DFO2036) 7.08 µM | Potency (DIV30) 1.51 µM | Potency (HB3) 2 µM | Potency (P94_40) 2 µM | Potency (TAB109) 4.47 µM | Potency (TAB113) 3.55 µM

COc1ccc2[nH]cc(CCN(C)C)c2c1
inactive: Potency [1] | Potency [2] | Potency [3]

CN1CCN(c2ccc3ccccc3n2)CC1
inactive: Potency [1] | Potency [2] | Potency [3]
